HPGD block = qHTS Assay for Inhibitors of HPGD (15-Hydroxyprostaglandin Dehydrogenase); 15-hydroxyprostaglandin dehydrogenase [NAD(+)] (Homo sapiens), P15428; purified HPGD, NADH fluorescence kinetic, PGE2 substrate; Potency, µM, hits mostly inhibitors; hit rate 4.3% among 150,000
Target sequence (P15428 whole entry, looked up): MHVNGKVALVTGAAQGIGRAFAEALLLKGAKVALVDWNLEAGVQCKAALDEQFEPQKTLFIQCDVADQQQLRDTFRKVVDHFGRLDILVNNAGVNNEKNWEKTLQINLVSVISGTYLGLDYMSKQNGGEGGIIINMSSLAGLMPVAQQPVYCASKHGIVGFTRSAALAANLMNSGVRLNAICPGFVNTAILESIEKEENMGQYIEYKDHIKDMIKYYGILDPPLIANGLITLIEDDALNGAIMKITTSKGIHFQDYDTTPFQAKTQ
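20 nM HPGD preincubated 15 min at room temperature with compound in 50 mM Tris-HCl pH 8, 0.01% Tween 20. Started with 1 mM NAD+ and 30 uM prostaglandin E2; NADH fluorescence (360/450 nm) read 5 times over 30-s intervals, last minus first.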
IMPase inh = qHTS Assay for Identifying the Cell-Membrane Permeable IMPase Inhibitors. CHO-M1 cells, IP1 accumulation, HTRF TR-FRET ratio. AID 901, 2007. inhibition (IP1 accumulation), % at 46.1 µM. 120,000 tested, under 10 active. Inositol monophosphatase 1 (Rattus norvegicus), P97697; active = well fitted curve in the direction sought with a large enough effect in the signal ratio, not every such curve was filed as active; inconclusive = small, poorly fitted or top-dose-only effect, or a change in a side signal; inactive = no such curve, though single readings can be large or run the other way; the % refers to the signal ratio;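 note: cells stimulated with carbachol in lithium chloride buffer; higher means more IMPase inhibition seen as more IP1 and lower FRET ratio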
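Carbachol-driven Gq signalling in CHO-M1 cells (2000/well) generates IP1. Compounds that block IMPase raise IP1 and so reduce the FRET signal from Eu-anti-IP1 and d2-IP1 after a 10 min room-temperature lysis.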
ALDH1A1 block = qHTS Assay for Inhibitors of Aldehyde Dehydrogenase 1 (ALDH1A1); Purified ALDH1A1, NADH fluorescence, propionaldehyde substrate; hit rate 7.3% among 220,000; Potency, µM (top dose mostly 75.3 µM), most hits filed as inhibitors; Aldehyde dehydrogenase 1A1 (Homo sapiens), P00352
Numbers stand for hits; n = inactive; u = inconclusive; x = no result shown; [ ] = dose if it differs, or a comment. A selection: hits, their analogues and other compounds. The true share with any hit is near 9%. Unless noted, calls come from the whole dose curve; as a rule, active = well fitted inhibition curve with a large enough effect (not every such curve was filed as active); inconclusive = small, poorly fitted or top-dose-only effect, or another doubt; inactive = no such curve, though single readings can be large or run the other way.

SMILES | HPGD block | IMPase inh | ALDH1A1 block
CN(C(=O)CSc1ncc(C(F)(F)F)cc1Cl)c1c(N)n(Cc2ccccc2)c(=O)[nH]c1=O | x | x | n
CC(=O)Nc1ccc2nc(SCC(=O)N3CCOCC3)sc2c1 | x | x | n
Cc1ccc(NC(=O)CN2C(=O)S/C(=C\c3ccc(-c4cccc(C(=O)O)c4C)o3)C2=O)cc1C | x | x | n
C=CCNC(=S)Nc1nc2c(cc1C(=O)OCC)CCCC2 | n | x | u
COc1ccc(CN(CCC(c2ccccc2)c2ccc(OC(C)C)cc2)C(=O)CCl)cc1OC (stereo unspecified) | u | x | 10µM
O=C(NCc1ccccc1F)c1cccs1 | u | n | n
O=C(O)CCn1cc(/C=C\C(=O)c2ccc(Cl)cc2)c(-c2cccc(Br)c2)n1 | 25µM | n | u
COC(=O)CN(C)C1CC(=O)N(c2ccc(Cl)cc2)C1=O (stereo unspecified) | n | n | 3.16µM
O=C1N/C(=C\c2nc3ccccc3s2)c2ccccc21 | x | x | n
O=C(c1ccco1)N1CCCN(C(=O)c2ccco2)CC1 | n | n | n
CCOc1ccc(/C(O)=C/C(=O)C(=O)Nc2ccc(S(=O)(=O)NC(C)=O)cc2)cc1 | n | n | n
CC(C)NS(=O)(=O)c1ccc(CCC(=O)NCc2ccco2)cc1 | n | n | u
Cc1cc(C)nc(N/N=C/C=C/c2ccccc2)n1 | n | x | n
Nc1nnc(SCC(=O)Nc2ccccc2C(F)(F)F)s1 | x | n | x
CNC(=O)CSc1cn(CC(=O)N(C(C)C)C(C)C)c2ccccc12 | x | x | n
COC(=O)c1ccc(-n2c(C)cc(C(=O)COC(=O)CNS(=O)(=O)c3ccc(C)cc3)c2C)cc1 | n | x | u
CN(CC(O)CON=C1c2ccccc2-c2ccccc21)S(=O)(=O)c1ccc(Br)cc1 (stereo unspecified) | n | n | n
Cc1ccc(S(=O)(=O)NCCC(=O)NCc2ccc3c(c2)OCO3)cc1C | n | n | 7.9µM
COc1ccc(-c2nc3n(n2)C(c2ccc(O)cc2)C(C(=O)Nc2cccnc2)=C(C)N3)cc1OC (stereo unspecified) | x | n | x
CCOC(=O)CSC1=C(C#N)C(c2ccccc2F)C(C(C)=O)=C(C)N1 (stereo unspecified) | n | n | u
COc1ccc(NC(=S)NC(C)C(c2ccccc2)N2CCOCC2)cc1 (stereo unspecified) | x | x | n
COc1cc(/C=C/C(=O)O)ccc1O | n | x | n
O=C1OC(c2ccccc2)=C/C1=C\N1CCOCC1 | n | n | 11.2µM
OCC1OC(C#Cc2ccccc2)C=CC1O (stereo unspecified) | x | x | n[13.5 µM]
COc1ccc(Br)cc1/C=C/C(=O)NC(=S)Nc1ccc(Cl)c(C(=O)O)c1 | x | x | n
SMILES | HPGD block | IMPase inh | ALDH1A1 block
C=C(C)Cn1cnc2c(oc3nc4c(cc32)CCCC4)c1=O | x | x | 1µM
COc1ccc(CCn2c(=O)c3cccnc3n(Cc3cccc([N+](=O)[O-])c3)c2=O)cc1OC | x | x | n
CC(=O)NCCC(=O)Nc1ccc(C(N)=O)cc1 | x | x | n
COc1ccc(CCCC(=O)NC2CCCCC2C)c(C)c1 (stereo unspecified) | 3.55µM | n | 15.8µM
O=C(C1=C(O)C(=O)N(c2nccs2)C1c1ccccc1)c1cc2ccccc2o1 (stereo unspecified) | x | x | 22µM
CCN(CC)S(=O)(=O)c1cccc(C(=O)OCC(=O)Nc2ccc3c(c2)c2ccccc2n3CC)c1 | n | x | 22.4µM
CCOC(=O)CNC(=O)c1ccc(C)cc1 | n | n | n
COc1ccc(C(=O)NC(=S)NNC(=O)c2cnccn2)cc1OC | n | n | 28µM
COC(=O)C1=C(C)NC(=O)NC1c1ccco1 (stereo unspecified) | x | x | n
Cc1cc(C)c(C#N)c(SCC(=O)c2ccccc2)n1 | x | x | 22µM
Cc1ccccc1C(=O)N1CCC(C(=O)Nc2ccc3c(c2)OCCO3)CC1 | n | n | 28µM
CCc1cc(CC)c(/C=N/NC(N)=O)c(CC)c1 | x | x | n
O=C(CCNC(=O)c1ccc([N+](=O)[O-])cc1)Nc1ccc(N2CCOCC2)cc1N1CCOCC1 | x | x | n
O=C(Cc1ccccc1)N/N=C\c1ccc(Br)o1 | n | n | n
CSc1ccc(/C=C/C(=O)NC(=O)c2ccccc2O)cc1 | x | x | n
CCOC(=O)c1c(/N=C/c2cc([N+](=O)[O-])ccc2O)sc(C)c1C | n | x | 20µM
Cc1ccc(NCc2nnc(SCC(=O)Nc3ccccc3)n2CC2CCCO2)c(C)c1 (stereo unspecified) | n | n | 7.94µM
CN(C)Cc1ccccc1-c1cncnc1NC1CC1 | n | x | n
CCOC(=O)C1=C(N)OC2=C(C(=O)CC(C)(C)C2)C1C1CCCCC1 (stereo unspecified) | n | n | n
